Experimental findings from PubChem BioAssay AID485344 (National Center for Advancing Translational Sciences (NCATS), 2010) are described below.

Structures are written as SMILES. “And” between values parts separate entries of the source, which are not always exact repeats. Equal values may be shown once. About 6,900 (2%) of roughly 340,000 compounds were called active. The sample holds actives, similar compounds and a random draw of the others, so the mix is not that of the screen. No stated cut-off is given here; in the data, active means inhibition above about 30%; inactive means below that, where a call was filed. Where a structure was tested more than once in an assay, its records may differ in their call.

Chain of D(2) dopamine receptor (Homo sapiens) (P14416 whole entry, looked up): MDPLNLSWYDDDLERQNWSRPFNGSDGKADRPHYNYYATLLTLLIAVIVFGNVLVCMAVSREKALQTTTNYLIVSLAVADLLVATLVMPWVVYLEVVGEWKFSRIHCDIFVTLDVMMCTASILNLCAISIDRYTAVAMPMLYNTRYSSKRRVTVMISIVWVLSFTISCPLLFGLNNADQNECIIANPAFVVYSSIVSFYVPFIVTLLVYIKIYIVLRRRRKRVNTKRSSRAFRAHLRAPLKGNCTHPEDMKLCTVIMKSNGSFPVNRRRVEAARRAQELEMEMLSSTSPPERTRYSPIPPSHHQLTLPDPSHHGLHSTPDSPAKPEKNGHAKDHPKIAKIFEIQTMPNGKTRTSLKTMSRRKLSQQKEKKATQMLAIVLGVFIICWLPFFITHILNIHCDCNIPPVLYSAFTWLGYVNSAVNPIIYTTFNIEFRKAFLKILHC

The target of this assay is D(2) dopamine receptor (Homo sapiens) (UniProt P14416). The assay is described as follows: HTS Assay for Allosteric Antagonists of the Human D2 Dopamine Receptor: Primary Screen for Antagonists. Further: 0% is about no effect. Particulars: HEK293 TREx D2 cells, calcium flux, dopamine EC80; at 10 µM; stronger effect = higher value. In short, it runs like this:
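Inhibition of EC80 dopamine-driven calcium flux, recorded kinetically, defines activity here; cells are a tetracycline-induced HEK293 T-REx line expressing force-coupled D2.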
With `CC(=O)NCC(=O)N(Cc1ccco1)C1(C(=O)NC2CCCC2)CCCCC1`, the inhibition was 22.2% (inactive).

On to `CS(=O)(=O)c1ccc(Cl)c(NC(=O)COC(=O)c2ncc(Cl)c(Cl)c2Cl)c1`, for which the inhibition is -16.5% (inactive).

As for `Cc1ccc(S(=O)(=O)Nc2nc3ccccc3s2)cc1[N+](=O)[O-]`, the inhibition was -1.44% (inactive).

On to `COc1ccc(CNC(=O)C(NS(=O)(=O)c2cccc3nsnc23)C(C)C)cc1` (stereo not drawn), for which the inhibition was 7.26% (inactive).

As for `CCc1nn(CCCN2CCN(c3cccc(Cl)c3)CC2)c(=O)n1CCOc1ccccc1`, the inhibition is 10.2% (inactive) and 47% (active).

In the case of `CCOc1ccc(C(C)=O)cc1COC(=O)CN1C(=O)NC2(CCCC2)C1=O`, the inhibition is 5.14% (inactive).

Regarding `O=c1cc(CN2CCN(c3cccc(Cl)c3)CC2)c2cc3c(cc2o1)CCCC3`, the inhibition is -7.58% (inactive).

Take `CC(=O)Oc1ccccc1C(=O)Nc1ncc([N+](=O)[O-])s1`: the inhibition is 35% (active).

As to `CCC(C(=O)OCCN(CC)CC)c1ccccc1` (stereo not drawn), the inhibition is 6.37% (inactive).

For the compound `O=[N+]([O-])c1ccc(O)c(/C=N/Nc2ccccc2[N+](=O)[O-])c1`, the inhibition is 20.9% (inactive).

For the compound `O=C(CN1CCCCC1)NC(=O)Nc1ccccc1F`, the inhibition was -3.1% (inactive).

In the case of `CC(=O)Nc1ccc(NC(=O)C(NS(=O)(=O)c2ccc3c(c2)OCCO3)C(C)C)cc1` (stereo not drawn), the inhibition was -6.92% (inactive).

For `CCn1c(C)c(C)c2cc(C(=O)N3CCN(c4cccc(C)c4C)CC3)ccc21`, the inhibition is 35.7% (active).

For the compound `COc1ccc(Cc2nnc(SCC(=O)N(c3ccccc3)C(C)C)n(N)c2=O)cc1`, the inhibition was -8.57% (inactive).

For `CCN1CCN(C(c2cccnc2)c2cc(Cl)c3cccnc3c2O)CC1` (stereo not drawn), the inhibition is 2.31% (inactive).

As to `O=C(Nc1ccccc1)N1CCN(Cc2ccccc2)CC1`, the inhibition is 13.1% (inactive).

Regarding `COc1ccc(CN2CCN(C(=O)c3cc(C4CC4)nn3-c3ccccc3)CC2)cc1F`, the inhibition is -4.93% (inactive).

As for `Cc1ccc(CNC(=O)c2cccc3c2C(=O)c2ccc(N4CCC(C)CC4)cc2S3(=O)=O)cc1`, the inhibition is -2.45% (inactive).

For `Cc1ccc(S(=O)(=O)NCCC(=O)NC2CCN(Cc3ccccc3)CC2)cc1`, the inhibition was 27.4% (inactive).

Consider `Cc1ccc(CN2CC(C(=O)N3CCN(S(=O)(=O)c4ccccc4)CC3)CC2=O)cc1` (stereo not drawn), for which the inhibition was -4.27% (inactive).

In the case of `Cc1cc(NC(=O)c2cnn3cccnc23)n(-c2ccccc2)n1`, the inhibition is 5.9% (inactive).

As to `CN(CC(=O)Nc1ccc(F)cc1)CC(=O)Nc1ccc(Cl)c(S(=O)(=O)N2CCOCC2)c1`, the inhibition is -2.29% (inactive).

Regarding `Cc1nc2ccccc2n1CC(O)c1ccccc1` (stereo not drawn), the inhibition is 2.64% (inactive).
